Reference: PubChem BioAssay AID1159580 (chemical genetic matrix, 2015)
Among all 5,500 compounds or so, about 2,000 (36%) were called active. About 18% were inconclusive and are not listed. No stated cut-off is given here; in the data, active means normalized growth mostly below about 0.91 (no sharp cut-off); inconclusive means no clear call, values can overlap the other calls; inactive means mostly above about 0.92. The list shows a part of the results.

Assay: chemical genetic growth profiling, strain panel (AID 1159580);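 further: tested at 20 µM; growth read once vehicle control cultures reached saturation at 30 °C; 1 = growth at the plate median or of vehicle wells; lower values mean less growth of the strain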
Conditions: growth OD

Measured: normalized growth

COC1=CC(=O)C[C@@H](C)[C@]12Oc1c(Cl)c(OC)cc(OC)c1C2=O
inactive: S. cerevisiae deletion strains, locus YJR075W, strain HOC1, hits give low values 1.03 | S. cerevisiae deletion strains, locus YKL009W, strain mrt4, hits give low values 1 | S. cerevisiae deletion strains, locus YKL068W, hits give low values 0.986 | S. cerevisiae deletion strains, locus YKL085W, strain MDH1 (second series), hits give low values 0.989 | S. cerevisiae deletion strains, locus YKL085W, strain MDH1, hits give low values 0.989 | S. cerevisiae deletion strains, locus YKL160W, strain elf1, hits give low values 1.02 | S. cerevisiae deletion strains, locus YKL190W, strain CNB1, hits give low values 1 | S. cerevisiae deletion strains, locus YKR001C, strain vps1, hits give low values 0.995 | S. cerevisiae deletion strains, locus YKR026C, strain gcn3, hits give low values 0.979 | S. cerevisiae deletion strains, locus YKR091W, strain srl3, hits give low values 0.989 | S. cerevisiae deletion strains, locus YLL001W, strain dnm1, hits give low values 0.984 | S. cerevisiae deletion strains, locus YLL026W, hits give low values 0.984 | S. cerevisiae deletion strains, locus YLL041C, strain sdh2, hits give low values 0.996 | S. cerevisiae deletion strains, locus YLR027C, strain aat2, hits give low values 0.993 | S. cerevisiae deletion strains, locus YLR039C, strain RIC1, hits give low values 0.983 | S. cerevisiae deletion strains, locus YLR058C, strain SHM2, hits give low values 0.996 | S. cerevisiae deletion strains, locus YLR102C, strain apc9, hits give low values 1 | S. cerevisiae deletion strains, locus YLR113W, strain HOG1, hits give low values 1 | S. cerevisiae deletion strains, locus YLR221C, strain rsa3, hits give low values 0.956 | S. cerevisiae deletion strains, locus YLR258W, strain gsy2, hits give low values 0.982 | S. cerevisiae deletion strains, locus YLR262C, strain YPT6 (second series), hits give low values 0.967 | S. cerevisiae deletion strains, locus YLR262C, strain YPT6, hits give low values 0.936 | S. cerevisiae deletion strains, locus YLR268W, strain sec22, hits give low values 0.994 | S. cerevisiae deletion strains, locus YLR320W, strain mms22, hits give low values 0.982 | S. cerevisiae deletion strains, locus YLR330W, strain CHS5, hits give low values 0.994 | S. cerevisiae deletion strains, locus YLR342W, strain FKS1 (second series), hits give low values 0.979 | S. cerevisiae deletion strains, locus YLR342W, strain FKS1, hits give low values 0.972 | S. cerevisiae deletion strains, locus YLR357W, strain rsc2, hits give low values 1.01 | S. cerevisiae deletion strains, locus YLR370C, strain arc18, hits give low values 0.943 | S. cerevisiae deletion strains, locus YLR371W, strain rom2, hits give low values 0.987 | S. cerevisiae deletion strains, locus YLR384C, strain iki3, hits give low values 0.993 | S. cerevisiae deletion strains, locus YLR418C, strain cdc73, hits give low values 0.987 | S. cerevisiae deletion strains, locus YML016C, strain PPZ1, hits give low values 0.991 | S. cerevisiae deletion strains, locus YML032C, strain rad52, hits give low values 0.986 | S. cerevisiae deletion strains, locus YML120C, strain ndi1, hits give low values 0.951 | S. cerevisiae deletion strains, locus YML124C, strain tub3, hits give low values 0.99 | S. cerevisiae deletion strains, locus YMR058W, strain fet3, hits give low values 0.999 | S. cerevisiae deletion strains, locus YMR078C, strain ctf18, hits give low values 0.987 | S. cerevisiae deletion strains, locus YMR125W, strain sto1, hits give low values 0.988 | S. cerevisiae deletion strains, locus YMR129W, hits give low values 0.983 | S. cerevisiae deletion strains, locus YMR205C, strain PFK2, hits give low values 1.01 | S. cerevisiae deletion strains, locus YMR223W, strain ubp8, hits give low values 0.988 | S. cerevisiae deletion strains, locus YMR231W, strain pep5, hits give low values 0.991 | S. cerevisiae deletion strains, locus YMR263W, strain SAP30, hits give low values 1.01 | S. cerevisiae deletion strains, locus YMR307W, strain GAS1, hits give low values 0.847 | S. cerevisiae deletion strains, locus YNL067W, strain RPL9B, hits give low values 1.04 | S. cerevisiae deletion strains, locus YNL071W, strain lat1, hits give low values 0.992 | S. cerevisiae deletion strains, locus YNL128W, strain TEP1, hits give low values 1 | S. cerevisiae deletion strains, locus YNL153C, strain GIM3, hits give low values 1.04 | S. cerevisiae deletion strains, locus YNL183C, strain NPR1, hits give low values 0.958 | S. cerevisiae deletion strains, locus YNL209W, strain ssb2, hits give low values 0.984 | S. cerevisiae deletion strains, locus YNL233W, strain BNI4, hits give low values 1.06 | S. cerevisiae deletion strains, locus YNL248C, strain rpa49, hits give low values 1.05 | S. cerevisiae deletion strains, locus YNL250W, strain rad50, hits give low values 1 | S. cerevisiae deletion strains, locus YNL271C, strain bni1, hits give low values 0.99 | S. cerevisiae deletion strains, locus YNL298W, strain CLA4, hits give low values 0.995 | S. cerevisiae deletion strains, locus YNL307C, strain MCK1, hits give low values 1 | S. cerevisiae deletion strains, locus YNL322C, strain KRE1 (second series), hits give low values 0.991 | S. cerevisiae deletion strains, locus YNL322C, strain KRE1, hits give low values 1 | S. cerevisiae deletion strains, locus YNR049C, strain mso1, hits give low values 0.98 | S. cerevisiae deletion strains, locus YNR052C, strain pop2, hits give low values 0.999 | S. cerevisiae deletion strains, locus YOL006C, strain TOP1, hits give low values 1.11 | S. cerevisiae deletion strains, locus YOL012C, strain htz1 0.916 | S. cerevisiae deletion strains, locus YOL147C, strain pex11, hits give low values 0.993 | S. cerevisiae deletion strains, locus YOR001W, strain rrp6, hits give low values 0.967 | S. cerevisiae deletion strains, locus YOR061W, strain CKA2, hits give low values 0.968 | S. cerevisiae deletion strains, locus YOR069W, strain VPS5, hits give low values 0.993 | S. cerevisiae deletion strains, locus YOR070C, strain gyp1, hits give low values 0.977 | S. cerevisiae deletion strains, locus YOR080W, strain dia2, hits give low values 0.982 | S. cerevisiae deletion strains, locus YOR083W, strain WHI5, hits give low values 1.02 | S. cerevisiae deletion strains, locus YOR106W, strain vam3, hits give low values 1 | S. cerevisiae deletion strains, locus YOR136W, strain idh2, hits give low values 1 | S. cerevisiae deletion strains, locus YOR144C, strain elg1, hits give low values 0.988 | S. cerevisiae deletion strains, locus YOR184W, strain ser1, hits give low values 0.991 | S. cerevisiae deletion strains, locus YOR231W, strain MKK1, hits give low values 1.01 | S. cerevisiae deletion strains, locus YOR265W, strain rbl2, hits give low values 0.978 | S. cerevisiae deletion strains, locus YOR270C, strain vph1, hits give low values 0.952 | S. cerevisiae deletion strains, locus YOR290C, strain snf2, hits give low values 1.03 | S. cerevisiae deletion strains, locus YOR316C, strain cot1, hits give low values 0.992 | S. cerevisiae deletion strains, locus YPL051W, strain arl3, hits give low values 1.02 | S. cerevisiae deletion strains, locus YPL055C, strain LGE1, hits give low values 0.985 | S. cerevisiae deletion strains, locus YPL078C, strain atp4, hits give low values 1.03 | S. cerevisiae deletion strains, locus YPL106C, strain sse1, hits give low values 0.964 | S. cerevisiae deletion strains, locus YPL240C, strain hsp82, hits give low values 0.988 | S. cerevisiae deletion strains, locus YPL241C, strain CIN2, hits give low values 0.992 | S. cerevisiae deletion strains, locus YPL256C, strain CLN2, hits give low values 0.985 | S. cerevisiae deletion strains, locus YPR119W, strain clb2, hits give low values 0.99 | S. cerevisiae deletion strains, locus YPR141C, strain kar3, hits give low values 0.978 | S. cerevisiae deletion strains, locus YPR163C, strain tif3, hits give low values 0.98 | S. cerevisiae deletion strains, locus YPR167C, strain met16, hits give low values 0.99 | S. cerevisiae deletion strains, strain wtn01, hits give low values 0.998 | S. cerevisiae strains, strain wild type, hits give low values 0.988
